# Data reported in PubChem BioAssay (NCI).
# About 83,000 compounds went through this panel and 20% of them were active in at least one assay; those are over-represented in the sample as a whole.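 Cell lines were cultured in 96-well plates, exposed to a single compound concentration, and assessed for percent growth 48 hours later.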 Values without a mark were called inactive. Activity calls are given as the source filed them. The calls were made as follows: active = growth percent below 10; inactive = the rest.
# How the values were obtained:
# Experiment in all cases: NCI-60 one-dose screen, 48 h (100 = growth as untreated, 0 = no growth, -100 = all killed)
# [1] = system: SK-MEL-2 melanoma; settings: 10 µM unless noted
# [2] = system: EKVX NSCLC; settings: 10 µM unless noted
# [3] = system: SN12C renal; settings: 10 µM unless noted
# [4] = system: UO-31 renal; settings: 10 µM unless noted
# [5] = system: ACHN renal; settings: 10 µM unless noted
# [6] = system: CAKI-1 renal; settings: 10 µM unless noted
# [7] = system: A498 renal; settings: 10 µM unless noted
# [8] = system: CCRF-CEM leukemia; settings: 10 µM unless noted
# [9] = system: MOLT-4 leukemia; settings: 10 µM unless noted
# [10] = system: SR leukemia; settings: 10 µM unless noted
# [11] = system: RPMI-8226 leukemia; settings: 10 µM unless noted
# [12] = system: OVCAR-8 ovarian; settings: 10 µM unless noted
# [13] = system: OVCAR-4 ovarian; settings: 10 µM
# [14] = system: SK-OV-3 ovarian; settings: 10 µM unless noted
# [15] = system: IGROV1 ovarian; settings: 10 µM unless noted
# [16] = system: OVCAR-3 ovarian; settings: 10 µM unless noted
# [17] = system: HS 578T breast; settings: 10 µM unless noted
# [18] = system: NCI/ADR-RES ovarian; settings: 10 µM unless noted
# [19] = system: OVCAR-5 ovarian; settings: 10 µM unless noted
# [20] = system: TK-10 renal; settings: 10 µM unless noted
Structure (SMILES),growth [1],growth [2],growth [3],growth [4],growth [5],growth [6],growth [7],growth [8],growth [9],growth [10],growth [11],growth [12],growth [13],growth [14],growth [15],growth [16],growth [17],growth [18],growth [19],growth [20]
COc1ccccc1S(=O)Nc1ccccc1 (stereo not given),82.5%,106%,94.4%,85.9%,107%,98.2%,82.9%,93.6%,103%,82.7%,99.9%,94.2%,110%,105%,107%,107%,82%,105%,,
CCN(CC)c1ccc2cc(NC(=O)OCCNC(=O)CCNC(=O)[C@H](CC(C)C)NC(=O)C(C)(C)NC(=O)C(C)(C)NC(=O)[C@H](CC(C)C)NC(=O)CCNC(=O)C(C)(C)NC(=O)[C@H](CC(C)C)NC(=O)CCNC(=O)[C@@](C)(CC)NC(=O)[C@H](C)NC(=O)CCNC(=O)C(C)(C)NC(=O)[C@H](C)NC(=O)[C@@H]3CCCN3C(=O)[C@@](C)(CC)NC(=O)[C@H](Cc3ccccc3)NC(=O)C3CCCN3C(=O)C(C)(C)NC(=O)C3CCCN3C(=O)C(C)(C)NC(C)=O)c(=O)oc2c1 (stereo not given in full),-80.4% (active),-100% (active),-74.6% (active),-80.5% (active),-85.4% (active),-92.4% (active),-98.5% (active),-63.5% (active),-62% (active),-52.9% (active),-60.4% (active),-74.8% (active),-94.9% (active),,-69.3% (active),-100% (active),-60.1% (active),-93.5% (active),-87.7% (active),
O=C(CCNCc1ccccc1)c1ccccc1,108%,104%,109%,,107%,100%,112%,116%,109%,109%,105%,112%,119%,109%,114%,102%,110%,105%,103%,113%
CCN(CC)c1ccc(/C=C/c2ccc3cc(C)ccc3[n+]2CC)cc1,-32.3% (active),11.8%,14.2%,5.46% (active),0.905% (active),15.7%,5.43% (active),6.14% (active),-15.3% (active),-17.6% (active),-8.91% (active),2.3% (active),21.2%,-11.6% (active),26.5%,14.9%,46.5%,45.7%,26.8%,
O=C1CN(Cc2ccc(C(=O)NO)cc2)C(=O)[C@@H](Cc2ccccc2)N1,112%,98.9%,102%,92.9%,103%,94.1%,94.7%,105%,101%,113%,102%,95.6%,,96.5%,106%,,101%,110%,101%,
O=c1cc(-c2ccccc2)oc2c(O)c(O)ccc12,85.4%,90%,68.7%,36.2%,,,73.1%,41.6%,55.9%,36.6%,45.6%,52.8%,61.6%,76.7%,,,91.4%,24.5%,62.9%,75.2%
COc1ccc(/C=C(/C2=NCCN2)n2ccc3ccccc32)cc1,99.5%,88.5%,88.9%,52.9%,82.9%,,89%,86.2%,93.2%,79.5%,93.1%,97.1%,94.8%,97.1%,82.8%,,84.4%,93%,90%,
Oc1c(CNCCNCc2cc(Cl)cc(Cc3ccccc3)c2O)cc(Cl)cc1Cc1ccccc1,27.1%,24%,19.1%,,10.3%,6.39% (active),36.2%,8.47% (active),18.2%,5.69% (active),20.8%,14.3%,27.1%,15.4%,12.8%,,40.7%,8.69% (active),52.9%,36.8%
CN(C)c1ccc(N=Nc2ccc3ccccc3c2)cc1,98.7%,83.5%,87%,,87.8%,91.4%,88.5%,72%,80.8%,61.8%,79.7%,98.2%,76.7%,96%,77.8%,88.7%,98.4%,98.1%,104%,91.4%
c1nc(N2CCOCC2)c2[nH]ccc2n1,96%,103%,104%,,109%,,96.3%,107%,94%,92%,,106%,106%,110%,112%,118%,96.7%,,116%,95.3%
Cc1ccc(S(=O)(=O)Nc2ccccc2)cc1N,87.4%,116%,91.3%,,101%,89.5%,76.9%,110%,96.6%,92.2%,123%,95.4%,111%,104%,,95.6%,,91%,91.3%,121%
O=C(CCCSc1nc(-c2ccccc2)cc(-c2ccccc2)n1)NO,3.29% (active),10.3%,12.3%,,0.594% (active),1.69% (active),-15.6% (active),3.58% (active),4.55% (active),1.05% (active),14.9%,5.38% (active),11.9%,-18.6% (active),12.6%,-5.33% (active),45.2%,-12.1% (active),9.78% (active),9.4% (active)
Clc1ccc(N2CCN(CCCN3CCN(c4cccc(Cl)c4)CC3)CC2)cc1,96.7%,41.9%,64.2%,,71.6%,42.7%,60.4%,58.9%,43.7%,15.4%,24.9%,70.7%,55.7%,,,66.4%,103%,65.5%,78.9%,41.4%
Cc1cc(C)c(O)c(CNCCCNCc2cc(C)cc(C)c2O)c1,88.5%,,73.4%,28.2%,73.6%,62.1%,47%,68.4%,67.5%,-30.5% (active),28.5%,82.2%,88.3%,89.3%,62%,77%,11.2%,72.5%,74.6%,77%
CCc1cccc(Cl)c1,118%,105%,90.6%,,98.9%,108%,120%,88.2%,98.1%,103%,,104%,,107%,100%,110%,118%,103%,105%,107%
c1coc2occoc=2o1,105%,106%,89.2%,,102%,101%,107%,,114%,114%,100%,107%,,99.6%,109%,103%,104%,107%,101%,103%
Cc1cccc(C[C@H](NC(=O)Nc2ccc(Cl)cc2F)C(=O)N[C@@H]2C(=O)N3C[C@H](OC(=O)CCN(C)C)C[C@H]3C(=O)N3CCCC[C@H]3C(=O)N[C@@H](C)C(=O)N3C[C@H](C)C[C@H]3C(=O)O[C@H]2C)c1,24.4%,47.3%,12.5%,,27.5%,15.5%,-11.1% (active),,27.8%,28.7%,10%,16.8%,11.4%,,35.6%,8.87% (active),26.2%,94.9%,32.6%,47.8%
